Measurements reported in PubChem BioAssay (EPA / NIEHS).
Results filed as inconclusive are left out. Active and inactive are the calls of the source. Rule for the calls, unless noted: active = hit-call score of the fitted dose curve at least 0.9, where 1 is the maximum; inactive = score below 0.9.

Key:
[1] = ACEA_ER_80hr: ACEA Biosciences xCELLigence Real-Time Cell Analysis on Estrogen Receptor Agonism for Proliferation (AID 2282667; active = hit-call score of the fitted dose curve at least 0.9, where 1 is the maximum); conditions: T47D proliferation, impedance (xCELLigence), 80 h
Outline: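 Cell-growth kinetics were measured by impedance in T47D cells treated continuously with compound (top 100 uM final, 1:4 steps, 8 points). Activity at 80 h was scored as signal gain over the DMSO baseline.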

[2] = ATG_CRE_CIS: Attagene CIS-FACTORIAL HepG2 Assay for human cAMP Responsive Element (CRE) binding protein 3 (AID 2282926); conditions: HepG2 CRE cis-reporter, Attagene multiplexed mRNA; actives raise or lower the signal
Outline: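 Cells carrying cis-regulated reporter constructs respond through their own endogenous factors. After 24 h treatment, RNA is reverse-transcribed, amplified, labelled and sized by capillary electrophoresis; up- and down-regulation are both scored against vehicle.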

[3] = target: CCAAT/enhancer-binding protein beta (Homo sapiens) (UniProt P17676); assay: ATG_C_EBP_CIS: Attagene CIS-FACTORIAL HepG2 Assay for human CCAAT/Enhancer Binding Protein (C/EBP) beta (AID 2282927); conditions: HepG2 Attagene cis-factorial transcription factor reporter; actives raise or lower the signal
Outline: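 Transiently transfected HepG2 (MRTU library, endogenous TF-driven promoters); 24 h dosing; total RNA → oligo(dT) RT → PCR → 6-FAM primer extension → HpaI digest → CE; fit bidirectionally vs DMSO.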

[4] = ATG_CMV_CIS: Attagene CIS-FACTORIAL HepG2 Assay for human CMV (Internal Marker) (AID 2282928); conditions: HepG2 CMV promoter reporter, transcription factor profiling; actives raise or lower the signal;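 note: endpoint acts as a background internal control marker rather than a target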
Outline: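 Fluorescence intensity of RT-PCR-derived reporter fragments, resolved by capillary electrophoresis, gives the signal. HepG2 liver cells bearing transfected cis-element reporters were treated 24 h; activity in either direction was fit relative to DMSO-treated controls.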

[5] = ATG_DR4_LXR_CIS: Attagene CIS-FACTORIAL HepG2 Assay for human Liver X Receptor (LXR), DR4 submotif (AID 2282929); conditions: HepG2 Attagene DR4 cis-reporter, mRNA transcription; actives raise or lower the signal
Outline: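 Endogenous factor activity at a DR4 cis-element is read as reporter mRNA in transiently transfected HepG2 cells. Exposure lasts 24 h; transcripts are amplified, fluorescently labelled and sized by capillary electrophoresis, with DMSO as baseline.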

[6] = target: Aryl hydrocarbon receptor (Homo sapiens) (UniProt P35869); assay: ATG_Ahr_CIS: Attagene CIS-FACTORIAL HepG2 Assay for human Aryl Hydrocarbon Receptor (Ahr) (AID 2282930); conditions: HepG2 AhR cis-factorial reporter transcription; actives raise or lower the signal
Outline: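 Read-out: reporter mRNA quantified by RT-PCR with fluorescent primer extension and capillary electrophoresis. Human HepG2 liver cells carried transfected cis-promoter reporter units and were exposed to chemical for 24 h; gain or loss fitted relative to DMSO.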

[7] = ATG_AP_1_CIS: Attagene CIS-FACTORIAL HepG2 Assay for human Activator Protein 1 (AP-1) (AID 2282931); conditions: HepG2 Attagene cis-factorial AP-1 reporter mRNA; actives raise or lower the signal
Outline: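 Fluorescence of labelled PCR fragments separated by capillary electrophoresis gives reporter mRNA levels. HepG2 with transfected cis-regulated reporter units, 24 h exposure; DMSO serves as baseline for bidirectional curve fits.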

[8] = ATG_AP_2_CIS: Attagene CIS-FACTORIAL HepG2 Assay for human Activator Protein 2 (AP-2) (AID 2282932); conditions: HepG2 AP-2 cis-reporter, Attagene transcription factor profiling; actives raise or lower the signal
Outline: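 Liver-derived HepG2 line, cis-reporter system measuring endogenous factors; 24 h dosing; reporter mRNA detected by fluorescent RT-PCR and capillary electrophoresis.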

[9] = ATG_BRE_CIS: Attagene CIS-FACTORIAL HepG2 Assay for human Bone Morphogenetic Protein (BMP) Response Element (BRE) (AID 2282933); conditions: HepG2 BMP response element reporter, Attagene transcription factor profiling; actives raise or lower the signal
Outline: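 Multiplexed cis-reporter assay, HepG2, 24 h exposure. mRNA from reporter units quantified via RT-PCR/CE; DMSO baseline; bidirectional curve fit.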

[10] = target: Retinoic acid receptor alpha (Homo sapiens) (UniProt P10276); assay: ATG_DR5_RAR_CIS: Attagene CIS-FACTORIAL HepG2 Assay for human Retinoic Acid Receptor Alpha (RARE), DR5 submotif (AID 2282934); conditions: HepG2 Attagene cis-factorial RARE DR5 reporter, mRNA; actives raise or lower the signal
Outline: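 Read-out: DR5-driven reporter transcript measured by RT-PCR, 6-FAM primer extension, HpaI digest and capillary electrophoresis. Human HepG2 liver cells carry transiently transfected cis-element reporter constructs; dosing lasts 24 h. Gain or loss of signal fitted against DMSO baseline.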

[11] = target: Transcription factor E2F1 (Homo sapiens) (UniProt Q01094); assay: ATG_E2F_CIS: Attagene CIS-FACTORIAL HepG2 Assay for human E2F Transcription Factor 1 (AID 2282935); conditions: HepG2 Attagene cis-reporter, E2F reporter RNA transcripts; actives raise or lower the signal
Outline: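 Liver-derived HepG2 cells expressing transfected promoter-driven reporter units received test chemical for 24 hours. Signal gains or losses were fitted bidirectionally against DMSO.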

[12] = ATG_E_Box_CIS: Attagene CIS-FACTORIAL HepG2 Assay for human Enhancer Box (E-box) (AID 2282936); conditions: HepG2 E-box cis-reporter transcription, actives raise or lower the signal
Outline: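 In this cell-based setup, HepG2 cells bearing transfected promoter-driven reporter units were exposed to chemicals for 24 h; reporter transcripts were amplified, 6-FAM-labelled, cut with HpaI and sized by capillary electrophoresis.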

[13] = ATG_M_61_CIS: Attagene CIS-FACTORIAL HepG2 Assay for M61 Transcription Factor (Internal Marker) (AID 2282937); conditions: HepG2 Attagene CIS-FACTORIAL M61 internal marker reporter; actives raise or lower the signal
Outline: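 This endpoint serves as an internal background control within a multiplexed HepG2 cis-reporter panel. Cells are exposed for 24 h; reporter mRNA is amplified, fluorescently labelled and sized by capillary electrophoresis, with DMSO as negative control.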

[14] = ATG_EGR_CIS: Attagene CIS-FACTORIAL HepG2 Assay for human Early Growth Response 1 (EGR1) (AID 2282938); conditions: HepG2 Attagene CIS-FACTORIAL EGR reporter mRNA; actives raise or lower the signal
Outline: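 HepG2, transient MRTU transfection (cis promoters), 24 h compound. RNA → RT (oligo-dT) → PCR → 6-FAM labelling → HpaI cut → CE fluorescence. Bidirectional fit, DMSO baseline.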

[15] = ATG_M_19_CIS: Attagene CIS-FACTORIAL HepG2 Assay for M19 Transcription Factor (Internal Marker) (AID 2282939); conditions: HepG2 Attagene CIS-FACTORIAL M19 internal marker reporter; actives raise or lower the signal
Outline: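 Signals come from fluorescence of labelled reporter-specific PCR fragments resolved by capillary electrophoresis, following 24 h treatment of HepG2 cells transfected with cis-promoter reporter units; activity was fitted in both directions relative to DMSO.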

[16] = ATG_Ets_CIS: Attagene CIS-FACTORIAL HepG2 Assay for human Erythroblast Transformation Specific (ETS) (AID 2282941); conditions: HepG2 ETS cis-reporter transcription, actives raise or lower the signal
Outline: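 Multiplexed reporter transcript profiling: HepG2, 24 h treatment, total RNA to cDNA, PCR, 6-FAM labelling, HpaI cut, capillary electrophoresis. Gain- or loss-of-signal fitted against DMSO.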

[17] = target: Hepatocyte nuclear factor 3-beta (Homo sapiens) (UniProt Q9Y261); assay: ATG_FoxA2_CIS: Attagene CIS-FACTORIAL HepG2 Assay for human Forkhead box A2 (FOXA2) (AID 2282942); conditions: HepG2 cis-reporter transcription factor activity, 24 h; actives raise or lower the signal
Outline: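 Cells: HepG2, transient multiplex reporter transfection. Exposure 24 h. Detection: reporter-specific RT-PCR, fluorescent labelling, restriction digest, capillary electrophoresis. Analysis: bidirectional curve fit, DMSO as negative control.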

[18] = ATG_FoxO_CIS: Attagene CIS-FACTORIAL HepG2 Assay for human Forkhead box O (FoxO) (AID 2282943); conditions: HepG2 Attagene cis-reporter, FoxO element, mRNA; actives raise or lower the signal
Outline: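 Read-out: fluorescence of 6-FAM-labelled reporter cDNA fragments resolved by capillary electrophoresis. Transiently transfected HepG2 cells were dosed for 24 h; activity fitted in both directions relative to DMSO controls.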

[19] = ATG_GATA_CIS: Attagene CIS-FACTORIAL HepG2 Assay for human GATA Binding Protein (AID 2282944); conditions: HepG2 GATA cis-element reporter, Attagene multiplex mRNA; actives raise or lower the signal
Outline: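 After transfecting HepG2 cells with multiple cis-regulated reporter units, chemicals are dosed for 24 h; isolated RNA undergoes RT-PCR and fluorescent labeling before capillary electrophoresis, with activity expressed against DMSO.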

[20] = ATG_ERE_CIS: Attagene CIS-FACTORIAL HepG2 Assay for Estrogen Response Element (ERE) (AID 2282940); conditions: HepG2 ERE cis-reporter, Attagene RNA transcript; actives raise or lower the signal
Outline: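 Fluorescence of capillary-separated, FAM-labelled reporter cDNA fragments indicates reporter mRNA levels in HepG2 cells exposed to chemicals for 24 h. Transient transfection with cis-regulated units; data fitted in both directions against DMSO.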

Measured: AC50

Chain of CCAAT/enhancer-binding protein beta (Homo sapiens) (P17676 whole entry, looked up): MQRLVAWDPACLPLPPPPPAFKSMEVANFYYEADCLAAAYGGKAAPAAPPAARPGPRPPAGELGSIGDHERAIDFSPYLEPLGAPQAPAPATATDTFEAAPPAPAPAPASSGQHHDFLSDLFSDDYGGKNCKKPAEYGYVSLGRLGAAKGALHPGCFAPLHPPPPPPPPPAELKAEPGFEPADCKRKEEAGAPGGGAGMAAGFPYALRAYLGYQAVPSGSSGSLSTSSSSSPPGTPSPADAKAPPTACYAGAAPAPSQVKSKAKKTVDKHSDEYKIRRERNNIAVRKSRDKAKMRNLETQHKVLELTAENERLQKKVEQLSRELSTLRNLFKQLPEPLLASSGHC
Chain of Aryl hydrocarbon receptor (Homo sapiens) (P35869 whole entry, looked up): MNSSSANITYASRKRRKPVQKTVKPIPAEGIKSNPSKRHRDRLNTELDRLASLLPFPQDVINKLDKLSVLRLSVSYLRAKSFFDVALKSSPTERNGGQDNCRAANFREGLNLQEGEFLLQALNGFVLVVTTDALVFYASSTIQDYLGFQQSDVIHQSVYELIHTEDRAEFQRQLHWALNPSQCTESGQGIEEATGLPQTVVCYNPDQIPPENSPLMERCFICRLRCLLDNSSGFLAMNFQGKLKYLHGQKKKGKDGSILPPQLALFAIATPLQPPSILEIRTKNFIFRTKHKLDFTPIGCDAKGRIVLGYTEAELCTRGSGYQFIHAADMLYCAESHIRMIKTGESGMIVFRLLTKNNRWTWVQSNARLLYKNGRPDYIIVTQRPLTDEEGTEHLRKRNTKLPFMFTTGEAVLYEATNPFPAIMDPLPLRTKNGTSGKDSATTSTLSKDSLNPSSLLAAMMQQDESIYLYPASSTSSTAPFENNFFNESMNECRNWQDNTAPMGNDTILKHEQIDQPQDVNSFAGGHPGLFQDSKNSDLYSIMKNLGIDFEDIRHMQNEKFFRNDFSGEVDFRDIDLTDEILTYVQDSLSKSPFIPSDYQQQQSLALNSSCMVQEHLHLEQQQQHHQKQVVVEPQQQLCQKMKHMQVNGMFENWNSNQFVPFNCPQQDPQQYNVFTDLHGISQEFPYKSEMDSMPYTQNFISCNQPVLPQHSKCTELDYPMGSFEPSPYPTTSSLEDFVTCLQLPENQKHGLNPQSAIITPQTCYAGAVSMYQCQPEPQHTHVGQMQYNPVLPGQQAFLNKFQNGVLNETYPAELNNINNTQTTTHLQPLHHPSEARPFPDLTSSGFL
Chain of Retinoic acid receptor alpha (Homo sapiens) (P10276 whole entry, looked up): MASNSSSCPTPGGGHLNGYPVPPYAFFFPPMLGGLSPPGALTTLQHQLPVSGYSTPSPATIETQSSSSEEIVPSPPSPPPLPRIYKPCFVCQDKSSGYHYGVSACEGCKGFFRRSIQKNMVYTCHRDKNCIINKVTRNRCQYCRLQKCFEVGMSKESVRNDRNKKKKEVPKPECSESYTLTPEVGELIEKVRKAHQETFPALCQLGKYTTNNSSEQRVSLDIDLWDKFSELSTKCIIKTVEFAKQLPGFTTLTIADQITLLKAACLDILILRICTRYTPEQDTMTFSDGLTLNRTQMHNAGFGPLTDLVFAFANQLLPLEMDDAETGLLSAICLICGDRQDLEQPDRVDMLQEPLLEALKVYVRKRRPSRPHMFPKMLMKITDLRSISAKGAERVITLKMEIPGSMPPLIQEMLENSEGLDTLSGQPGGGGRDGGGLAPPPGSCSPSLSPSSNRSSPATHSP
Chain of Transcription factor E2F1 (Homo sapiens) (Q01094 whole entry, looked up): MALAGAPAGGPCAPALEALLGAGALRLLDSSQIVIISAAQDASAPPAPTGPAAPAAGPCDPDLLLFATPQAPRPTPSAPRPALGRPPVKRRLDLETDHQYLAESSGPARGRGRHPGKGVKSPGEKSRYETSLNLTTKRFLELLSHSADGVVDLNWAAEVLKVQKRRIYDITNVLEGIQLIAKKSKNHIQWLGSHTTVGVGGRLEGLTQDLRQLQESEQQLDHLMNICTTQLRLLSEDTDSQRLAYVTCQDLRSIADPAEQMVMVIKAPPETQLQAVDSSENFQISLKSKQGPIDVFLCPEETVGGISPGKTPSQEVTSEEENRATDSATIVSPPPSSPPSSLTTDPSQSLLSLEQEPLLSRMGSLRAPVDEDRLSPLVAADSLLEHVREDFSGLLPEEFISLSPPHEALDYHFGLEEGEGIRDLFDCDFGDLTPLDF
Chain of Hepatocyte nuclear factor 3-beta (Homo sapiens) (Q9Y261 whole entry, looked up): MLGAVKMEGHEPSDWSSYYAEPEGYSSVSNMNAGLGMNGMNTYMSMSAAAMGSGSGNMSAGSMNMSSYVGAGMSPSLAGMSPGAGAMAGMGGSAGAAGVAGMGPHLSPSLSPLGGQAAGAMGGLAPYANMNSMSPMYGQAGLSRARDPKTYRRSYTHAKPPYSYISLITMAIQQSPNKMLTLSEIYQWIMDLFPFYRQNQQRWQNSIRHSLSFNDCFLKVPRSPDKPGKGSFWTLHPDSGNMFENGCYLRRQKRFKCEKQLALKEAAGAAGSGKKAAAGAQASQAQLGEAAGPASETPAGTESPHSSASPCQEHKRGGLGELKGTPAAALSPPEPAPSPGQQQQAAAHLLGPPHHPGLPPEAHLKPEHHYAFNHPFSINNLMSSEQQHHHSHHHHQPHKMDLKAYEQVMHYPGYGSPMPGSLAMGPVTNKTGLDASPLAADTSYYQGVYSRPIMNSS

CCc1ccc(C)nc1
not listed: [20]
inactive: all other assays above

O=C(O)C(F)(F)C(F)(F)C(F)(F)OC(F)(F)F
inactive: all assays above

CCCCCCCCCCCCCC[P+](CCCC)(CCCC)CCCC
active: [1] 0.0203 µM | [2] 0.758 µM | [9] 0.745 µM
inactive: all other assays above

Cc1cccc(C)n1
inactive: all assays above

CCN=c1cc2oc3cc(NCC)c(C)cc3c(-c3ccccc3C(=O)OCC)c-2cc1C
active: [1] 0.0353 µM | [2] 11.1 µM | [5] 4.45 µM | [7] 2.75 µM | [8] 11.1 µM | [12] 11.1 µM | [14] 11.1 µM
not listed: [20]
inactive: all other assays above

C=CC(=O)OCC(F)(F)C(F)(F)C(F)(F)COC(=O)C=C
active: [4] 31.6 µM | [5] 31.7 µM | [12] 78.6 µM | [14] 42.4 µM
inactive: all other assays above

CCCCCCCCCCCCC[N+](C)(C)Cc1ccccc1
active: [9] 5.63 µM
not listed: [20]
inactive: all other assays above
